Experimental data: the supplement of paper PMC10849652
The full data set covers some 8,800 targets. This sample favours those with a hit. About 0.5% of all pairs of compound and target were hits. A number with no mark means an inactive call.

These targets were tested with Cc1cc(Nc2cc(CN3CCOCC3)c3nc(C)c(Cc4ccc(Cl)cc4F)n3n2)n[nH]1 [gandotinib] (assay: log2 fold change, soluble protein after heating vs DMSO (PISA); higher = thermal stabilisation; K562 lysate, 10 uM; active = over 0.2 and 3.5 SD of the protein, either way, in both replicates (recomputed)).
Method in brief: (§1)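 Values give the log-two fold change in thermal stability against solvent controls, from duplicates. Crude K562 extract at 1 mg/mL protein, made by dounce homogenisation in PBS pH 7.4 with 1 mM MgCl2, was treated with 10 μM compound for 30 min. After 3 min heating across 48°C-58°C, aliquots were pooled, adjusted to 0.5% NP-40 at 4°C and centrifuged at 21,000xg for 90 min. The supernatant was measured by TMTpro 16plex LC-MS/MS with channel sums equalised.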

Chain of UniProt O00483 (O00483 whole entry, looked up): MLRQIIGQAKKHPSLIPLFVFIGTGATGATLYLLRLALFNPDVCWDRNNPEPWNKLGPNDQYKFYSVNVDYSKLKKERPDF
Chain of UniProt Q15843 (Q15843 whole entry, looked up): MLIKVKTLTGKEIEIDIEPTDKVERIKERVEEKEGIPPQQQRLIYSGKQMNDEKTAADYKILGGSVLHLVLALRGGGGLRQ
Chain of UniProt O95644 (O95644 whole entry, looked up): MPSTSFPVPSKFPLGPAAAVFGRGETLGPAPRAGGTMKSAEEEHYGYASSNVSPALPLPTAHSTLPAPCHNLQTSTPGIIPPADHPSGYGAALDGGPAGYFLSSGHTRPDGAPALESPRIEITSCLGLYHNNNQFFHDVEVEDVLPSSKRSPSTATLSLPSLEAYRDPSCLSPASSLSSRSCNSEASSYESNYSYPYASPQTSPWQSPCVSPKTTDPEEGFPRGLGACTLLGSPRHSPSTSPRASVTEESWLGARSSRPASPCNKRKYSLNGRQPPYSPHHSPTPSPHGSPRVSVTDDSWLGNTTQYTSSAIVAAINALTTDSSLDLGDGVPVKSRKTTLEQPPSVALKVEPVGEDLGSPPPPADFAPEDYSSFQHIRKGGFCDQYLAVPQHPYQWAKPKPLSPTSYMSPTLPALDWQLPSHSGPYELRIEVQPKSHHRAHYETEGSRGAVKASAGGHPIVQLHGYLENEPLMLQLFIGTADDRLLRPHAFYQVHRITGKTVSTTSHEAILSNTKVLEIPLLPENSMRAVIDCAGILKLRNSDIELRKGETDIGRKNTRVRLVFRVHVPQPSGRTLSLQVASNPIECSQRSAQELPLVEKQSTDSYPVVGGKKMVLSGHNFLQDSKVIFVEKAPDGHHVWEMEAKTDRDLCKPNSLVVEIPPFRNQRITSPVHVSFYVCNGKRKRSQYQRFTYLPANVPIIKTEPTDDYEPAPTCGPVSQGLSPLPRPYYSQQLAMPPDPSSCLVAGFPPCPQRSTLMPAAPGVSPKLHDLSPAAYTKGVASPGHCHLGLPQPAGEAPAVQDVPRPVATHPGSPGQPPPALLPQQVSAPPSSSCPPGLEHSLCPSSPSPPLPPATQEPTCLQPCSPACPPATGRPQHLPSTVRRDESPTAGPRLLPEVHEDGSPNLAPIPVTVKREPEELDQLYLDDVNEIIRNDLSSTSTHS
Chain of UniProt Q9Y5A7 (Q9Y5A7 whole entry, looked up): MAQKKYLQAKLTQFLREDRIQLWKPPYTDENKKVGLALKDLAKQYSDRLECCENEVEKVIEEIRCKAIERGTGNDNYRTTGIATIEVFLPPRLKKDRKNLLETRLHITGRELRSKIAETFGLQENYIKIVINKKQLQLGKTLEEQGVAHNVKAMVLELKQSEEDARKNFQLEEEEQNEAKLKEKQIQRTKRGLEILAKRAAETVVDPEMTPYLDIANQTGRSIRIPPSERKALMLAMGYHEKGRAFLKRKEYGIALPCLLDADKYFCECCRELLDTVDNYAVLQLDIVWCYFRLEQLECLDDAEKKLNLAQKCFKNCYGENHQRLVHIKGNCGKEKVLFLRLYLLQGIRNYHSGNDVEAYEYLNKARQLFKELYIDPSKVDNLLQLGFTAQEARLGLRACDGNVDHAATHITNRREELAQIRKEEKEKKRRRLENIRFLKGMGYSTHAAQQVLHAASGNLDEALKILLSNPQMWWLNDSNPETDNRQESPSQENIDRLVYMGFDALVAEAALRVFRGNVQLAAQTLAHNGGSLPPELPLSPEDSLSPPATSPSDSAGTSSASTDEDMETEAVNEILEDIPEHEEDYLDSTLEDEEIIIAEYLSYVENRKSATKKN
Chain of UniProt Q9H857 (Q9H857 whole entry, looked up): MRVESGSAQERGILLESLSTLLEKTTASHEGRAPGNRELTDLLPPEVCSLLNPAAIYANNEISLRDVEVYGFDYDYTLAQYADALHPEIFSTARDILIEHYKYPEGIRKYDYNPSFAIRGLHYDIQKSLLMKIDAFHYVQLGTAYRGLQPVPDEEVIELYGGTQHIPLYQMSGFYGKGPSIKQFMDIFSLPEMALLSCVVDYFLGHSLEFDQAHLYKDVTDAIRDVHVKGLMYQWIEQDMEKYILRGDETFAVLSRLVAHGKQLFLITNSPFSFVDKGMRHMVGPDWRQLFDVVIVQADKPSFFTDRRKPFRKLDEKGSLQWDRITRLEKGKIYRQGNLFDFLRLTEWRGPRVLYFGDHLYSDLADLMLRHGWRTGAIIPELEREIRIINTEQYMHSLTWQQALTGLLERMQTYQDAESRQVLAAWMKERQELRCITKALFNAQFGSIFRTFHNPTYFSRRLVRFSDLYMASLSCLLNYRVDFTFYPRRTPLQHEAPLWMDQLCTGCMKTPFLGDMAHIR
Chain of UniProt Q13416 (Q13416 whole entry, looked up): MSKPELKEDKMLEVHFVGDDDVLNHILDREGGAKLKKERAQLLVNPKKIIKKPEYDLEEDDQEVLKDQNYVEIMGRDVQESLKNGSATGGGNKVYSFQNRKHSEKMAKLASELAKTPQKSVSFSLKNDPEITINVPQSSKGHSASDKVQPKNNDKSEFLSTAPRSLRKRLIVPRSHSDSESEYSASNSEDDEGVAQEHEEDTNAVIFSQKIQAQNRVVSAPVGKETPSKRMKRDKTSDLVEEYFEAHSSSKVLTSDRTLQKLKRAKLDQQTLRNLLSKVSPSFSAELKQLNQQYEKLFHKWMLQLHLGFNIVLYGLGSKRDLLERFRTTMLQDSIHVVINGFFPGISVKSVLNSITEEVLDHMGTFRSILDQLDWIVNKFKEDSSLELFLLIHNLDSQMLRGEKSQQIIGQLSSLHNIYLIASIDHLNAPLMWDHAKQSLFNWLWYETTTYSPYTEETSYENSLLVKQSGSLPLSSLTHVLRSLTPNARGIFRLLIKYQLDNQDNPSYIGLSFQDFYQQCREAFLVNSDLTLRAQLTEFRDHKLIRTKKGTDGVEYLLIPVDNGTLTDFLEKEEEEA
Chain of UniProt Q99417 (Q99417 whole entry, looked up): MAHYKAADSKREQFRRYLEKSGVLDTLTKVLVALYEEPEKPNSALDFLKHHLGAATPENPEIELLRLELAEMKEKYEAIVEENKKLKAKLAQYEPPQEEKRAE
Chain of UniProt Q13469 (Q13469 whole entry, looked up): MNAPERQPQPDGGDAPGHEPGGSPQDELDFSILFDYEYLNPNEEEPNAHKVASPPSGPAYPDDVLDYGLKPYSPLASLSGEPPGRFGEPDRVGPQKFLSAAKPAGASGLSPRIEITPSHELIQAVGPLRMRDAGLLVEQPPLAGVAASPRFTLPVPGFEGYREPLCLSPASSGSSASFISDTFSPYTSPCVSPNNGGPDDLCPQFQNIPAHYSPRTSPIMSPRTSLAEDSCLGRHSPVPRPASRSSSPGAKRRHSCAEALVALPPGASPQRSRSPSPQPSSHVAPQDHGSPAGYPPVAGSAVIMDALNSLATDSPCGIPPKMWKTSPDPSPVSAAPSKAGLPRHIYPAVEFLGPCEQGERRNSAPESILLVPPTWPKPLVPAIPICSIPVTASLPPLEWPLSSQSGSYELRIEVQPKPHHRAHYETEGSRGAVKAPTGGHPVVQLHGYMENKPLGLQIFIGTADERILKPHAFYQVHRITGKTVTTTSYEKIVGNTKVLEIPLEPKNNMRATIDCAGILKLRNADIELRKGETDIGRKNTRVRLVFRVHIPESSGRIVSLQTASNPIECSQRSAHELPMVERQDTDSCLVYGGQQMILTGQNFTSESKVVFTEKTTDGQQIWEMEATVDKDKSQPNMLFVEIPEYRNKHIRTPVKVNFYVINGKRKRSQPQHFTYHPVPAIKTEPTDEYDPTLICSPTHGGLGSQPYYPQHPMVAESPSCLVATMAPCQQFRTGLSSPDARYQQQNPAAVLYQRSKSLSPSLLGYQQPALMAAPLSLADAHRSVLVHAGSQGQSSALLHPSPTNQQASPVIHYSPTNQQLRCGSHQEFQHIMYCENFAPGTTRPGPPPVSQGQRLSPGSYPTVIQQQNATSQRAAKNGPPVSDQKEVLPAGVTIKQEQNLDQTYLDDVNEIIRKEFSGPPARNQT
Chain of UniProt Q8NC60 (Q8NC60 whole entry, looked up): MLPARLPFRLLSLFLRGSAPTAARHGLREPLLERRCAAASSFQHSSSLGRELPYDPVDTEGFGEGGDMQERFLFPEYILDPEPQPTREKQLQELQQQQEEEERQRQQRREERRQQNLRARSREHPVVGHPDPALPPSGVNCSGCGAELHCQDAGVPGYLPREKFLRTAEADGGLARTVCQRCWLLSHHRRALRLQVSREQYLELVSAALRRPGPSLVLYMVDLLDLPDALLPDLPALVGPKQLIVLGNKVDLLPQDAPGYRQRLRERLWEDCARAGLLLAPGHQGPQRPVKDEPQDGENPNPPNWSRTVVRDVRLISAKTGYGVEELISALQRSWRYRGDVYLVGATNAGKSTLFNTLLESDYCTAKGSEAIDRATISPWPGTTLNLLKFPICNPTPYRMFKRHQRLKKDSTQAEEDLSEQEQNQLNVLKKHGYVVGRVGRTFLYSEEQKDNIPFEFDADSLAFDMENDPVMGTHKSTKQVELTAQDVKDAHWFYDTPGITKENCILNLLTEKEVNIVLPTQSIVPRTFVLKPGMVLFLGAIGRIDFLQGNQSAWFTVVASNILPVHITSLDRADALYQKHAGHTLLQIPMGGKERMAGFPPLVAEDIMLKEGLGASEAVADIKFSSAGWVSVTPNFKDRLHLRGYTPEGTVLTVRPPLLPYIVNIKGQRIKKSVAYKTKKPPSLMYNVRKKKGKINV
Chain of UniProt Q9BRA0 (Q9BRA0 whole entry, looked up): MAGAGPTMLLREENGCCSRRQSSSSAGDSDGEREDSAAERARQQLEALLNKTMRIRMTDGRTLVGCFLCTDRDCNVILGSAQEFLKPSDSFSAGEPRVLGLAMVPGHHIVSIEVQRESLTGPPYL
Chain of UniProt Q96NT1 (Q96NT1 whole entry, looked up): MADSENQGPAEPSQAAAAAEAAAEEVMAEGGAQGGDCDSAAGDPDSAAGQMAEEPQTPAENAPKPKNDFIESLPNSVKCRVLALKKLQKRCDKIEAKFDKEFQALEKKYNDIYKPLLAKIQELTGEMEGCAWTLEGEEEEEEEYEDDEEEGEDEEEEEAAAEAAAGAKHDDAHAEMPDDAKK

Row | Target | log2 fold change
1 | NTPCR (UniProt Q9BSD7) | -0.094
2 | MTHFD1L (UniProt B7ZM99) | -0.039
3 | NOA1 (UniProt Q8NC60) | 0.039
4 | NT5DC2 isoform 2 (UniProt Q9H857) | 0.021
5 | OTUD7B (UniProt Q6GQQ9) | 0.032
6 | NADK2 (UniProt Q4G0N4) | 0.004
7 | NTMT1 (UniProt Q9BV86) | -0.113
8 | OSGEP (UniProt Q9NPF4) | -0.024
9 | NDUFA4 (UniProt O00483) | -0.294 (active)
10 | NUB1 (UniProt Q9Y5A7) | 0.011
11 | NFATC2 (UniProt Q13469) | 0.133
12 | ORC2 (UniProt Q13416) | -0.087
13 | NELFCD (UniProt Q8IXH7) | -0.087
14 | NMRAL1 (UniProt Q9HBL8) | -0.01
15 | PAIP2 (UniProt Q9BPZ3) | 0.022
16 | NCAPD2 (UniProt Q15021) | -0.115
17 | NEDD8 (UniProt Q15843) | -0.062
18 | NFIC (UniProt P08651) | 0.237

Row | Target | log2 fold change
19 | NELFA (UniProt Q9H3P2) | -0.079
20 | NLRP2 (UniProt Q9NX02) | -0.049
21 | OSBPL6 isoform 5 (UniProt Q9BZF3) | 0.033
22 | MTCH2 (UniProt Q9Y6C9) | 0.142
23 | NAA38 isoform 2 (UniProt Q9BRA0) | 0.202
24 | NAP1L5 (UniProt Q96NT1) | -0.299
25 | MT-ND1 (UniProt P03886) | 0.061
26 | NFATC2IP (UniProt Q8NCF5) | 0.039
27 | MYCBP (UniProt Q99417) | 0.105
28 | NIT2 (UniProt Q9NQR4) | -0.01
29 | NEBL (UniProt O76041) | -0.204
30 | NFKBIB (UniProt Q15653) | 0.095
31 | NEK7 (UniProt Q8TDX7) | -0.031
32 | NCOR1 (UniProt O75376) | -0.03
33 | ORC3 isoform 2 (UniProt Q9UBD5) | -0.097
34 | NCK1 (UniProt P16333) | -0.051
35 | NFATC1 (UniProt O95644) | 0.132

These targets were tested with Cc1cc(Nc2cc(N3CCN(C)CC3)nc(Sc3ccc(NC(=O)C4CC4)cc3)n2)n[nH]1 [tozasertib] in the same assay as above.
Method in brief: as §1

Row | Target | log2 fold change
36 | NTPCR (UniProt Q9BSD7) | -0.028
37 | MTHFD1L (UniProt B7ZM99) | 0.002
38 | NOA1 (UniProt Q8NC60) | -0.034
39 | NT5DC2 isoform 2 (UniProt Q9H857) | -0.019
40 | OTUD7B (UniProt Q6GQQ9) | -0.01
41 | NADK2 (UniProt Q4G0N4) | 0.012
42 | NTMT1 (UniProt Q9BV86) | -0.041
43 | OSGEP (UniProt Q9NPF4) | 0.043
44 | NDUFA4 (UniProt O00483) | -0.01
45 | NUB1 (UniProt Q9Y5A7) | 0.027
46 | NFATC2 (UniProt Q13469) | 0
47 | ORC2 (UniProt Q13416) | -0.017
48 | NELFCD (UniProt Q8IXH7) | -0.025
49 | NMRAL1 (UniProt Q9HBL8) | -0.051
50 | PAIP2 (UniProt Q9BPZ3) | 0.035
51 | NCAPD2 (UniProt Q15021) | -0.006
52 | NEDD8 (UniProt Q15843) | 0.06
53 | NFIC (UniProt P08651) | 0.035

Row | Target | log2 fold change
54 | NELFA (UniProt Q9H3P2) | 0.048
55 | NLRP2 (UniProt Q9NX02) | 0.005
56 | OSBPL6 isoform 5 (UniProt Q9BZF3) | 0.036
57 | MTCH2 (UniProt Q9Y6C9) | -0.028
58 | NAA38 isoform 2 (UniProt Q9BRA0) | 0.062
59 | NAP1L5 (UniProt Q96NT1) | -0.016
60 | MT-ND1 (UniProt P03886) | -0.074
61 | NFATC2IP (UniProt Q8NCF5) | -0.035
62 | MYCBP (UniProt Q99417) | 0.028
63 | NIT2 (UniProt Q9NQR4) | 0.002
64 | NEBL (UniProt O76041) | 0.01
65 | NFKBIB (UniProt Q15653) | -0.024
66 | NEK7 (UniProt Q8TDX7) | -0.022
67 | NCOR1 (UniProt O75376) | -0.009
68 | ORC3 isoform 2 (UniProt Q9UBD5) | -0.024
69 | NCK1 (UniProt P16333) | 0.005
70 | NFATC1 (UniProt O95644) | -0.002
